Data published in PubChem BioAssay AID686978 (National Center for Advancing Translational Sciences (NCATS), 2013).
Screen size: about 420,000 compounds; about 64,000 (15%) were called active. Roughly 27% stayed inconclusive and do not appear here. Calls come from the whole dose curve; as a rule, active = well fitted inhibition curve with a large enough effect; inconclusive = small, poorly fitted or top-dose-only effect; inactive = flat fitted curve, though single readings scatter. Not all results are given here. A call without a number means that no potency is given here.

Test: qHTS for Inhibitors of human tyrosyl-DNA phosphodiesterase 1 (TDP1): qHTS in cells in absence of CPT; note: nearly all actives have a fitted effect of over 55% in size
Conditions: DT40 Tdp1-/- hTDP1 cells, no CPT, ATP luminescence, 48 h; activity change, negative = growth inhibition: at 46.2 µM (top of the series)
Procedure, shortened: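 A cellular qHTS used chicken DT40 cells lacking endogenous Tdp1 but carrying stably transfected human TDP1. Compounds were applied without camptothecin, and cell growth kinetics were judged by ATP-dependent luminescence after ≥48 hr.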
Potency is the fitted concentration of half-maximal effect.

| Compound | Potency |
| --- | --- |
| N#Cc1ccc(-c2ccc(F)cc2)nc1Sc1ccccc1 | inactive |
| O=C(CSc1nccc(=O)[nH]1)Nc1ccc(N2CCOCC2)c(Cl)c1 | inactive |
| CCOC(=O)c1c(NC(=O)CSc2nnc(CNc3ccc(C)cc3C)o2)sc(C)c1C | inactive |
| COc1ccc(-c2cn3c(C)c(C(=O)Nc4cc(C)cc(C)c4)sc3n2)cc1 | 16.4 µM (active) |
| COc1cc(C(=O)NCCOC(=O)c2cccc(N(C)C)c2)cc(OC)c1OC | inactive |
| CNC(=S)N/N=C/c1ccc(OCc2ccccc2)c(Br)c1 | 10.3 µM (active) |
| COC(=O)COc1ccc(S(=O)(=O)Nc2ccc(NC(C)=O)cc2)cc1 | inactive |
| Cc1cc(C)nc(NS(=O)(=O)c2ccc(N3C(=O)C4CCCCC4C3=O)cc2)n1 (stereo not given) | inactive |
| Cc1ccccc1SCC(=O)OCC(=O)N1CC(=O)Nc2ccccc21 | inactive |
| COC(=O)CSc1nc(C2CC2)nc2ccccc12 | inactive |
| CCc1cccc(NC(=O)CCNS(=O)(=O)c2cccc3nonc23)c1 | inactive |
| C[C@H](NC(=O)C1CC(=O)N(c2ccc3c(c2)OCCO3)C1)C(=O)N1CCC(C(=O)O)CC1 (stereo not given in full) | inactive |
| COc1cccc(OCCn2c(-c3ccc(Br)cc3)nc3ccccc3c2=O)c1 | inactive |
| O=S(=O)(c1ccc(F)cc1)N1CCN=C1SCc1cccc(F)c1 | inactive |
| CN1CCN(C(=O)c2ccccc2NC(=O)COc2ccccc2Cl)CC1 | inactive |
| CCCCN(C(=O)CSCC(=O)Nc1ccc(OC)cc1)c1c(N)n(CCC)c(=O)[nH]c1=O | inactive |
| CCOc1ccccc1-n1c(SCC(=O)N2CCCC2)nnc1-c1ccoc1C | inactive |
| COc1cc(C(=O)N/C(=C\c2cn(C)c3ccccc23)C(=O)N2CCOCC2)cc(OC)c1OC | inactive |
| O=C1CCC[C@@H]2CC(N3CCCCC3)C[C@@H]3CCN1[C@H]23 (stereo not given in full) | inactive |
| COC(C[C@H](O)CC(=O)COCc1ccccc1)OC | inactive |
| Cc1c(Cl)cccc1NC(=S)NCC(O)c1ccccc1 (stereo not given) | inactive |
| Cc1cc2c(cc1C)N(Cc1ccccc1)C1=NCCCN12 | 13 µM (active) |
| COC(=O)CN(c1cccc(C(C)=O)c1)S(C)(=O)=O | inactive |
| Cc1ccn2c(=O)nc(SCC(=O)NCc3ccc(F)cc3)nc2c1 | inactive |
| O=C(CN1CCCCC1)NC(=O)Nc1ccccc1F | inactive |
| C=CCC(NCCCO)c1cccc(OC)c1OC (stereo not given) | inactive |
| O=S(=O)(c1ccc(Br)cc1)N1CCC(c2nc3ccccc3[nH]2)CC1 | 20.6 µM (active) |

| Compound | Potency |
| --- | --- |
| c1ccc(C2CNCc3c2ccc2ccccc32)cc1 (stereo not given) | 16.4 µM (active) |
| Cc1ccc(C)c(NC(=O)CSc2nc3c(oc4ccccc43)c(=O)n2-c2ccccc2)c1 | 10.3 µM (active) |
| COc1ccc(CNC(=O)C2CCN(C(=O)c3ccco3)CC2)cc1 | inactive |
| C/C(=N/NC(=O)c1ccncc1)c1ccc2c(c1)OCO2 | inactive |
| Cn1c(=O)cc(SCC(=O)N2CCCC2)c2cc(Cl)ccc21 | inactive |
| Cc1ccc(S(=O)(=O)c2nc(-c3cccs3)oc2N2CCCCC2)cc1 | 23.1 µM (active) |
| CN1CCN(C(=O)/C(=C\c2ccc3c(c2)OCO3)NC(=O)c2cccs2)CC1 | inactive |
| C=CCN1C(=NC(=O)COc2ccccc2)SC2CS(=O)(=O)CC21 (stereo not given) | inactive |
| CCOC1=C2CN(S(=O)(=O)c3ccc(C)cc3)[C@H](c3cccs3)C[C@H]2[C@H]2C(=O)N(c3ccccc3)C(=O)[C@H]2C1 | inactive |
| CN1CCN(C(=O)c2ccc(NC(=O)c3ccc(Br)o3)cc2)CC1 | inactive |
| CCOCCCn1c(NN)nc2ccccc2c1=O | inactive |
| O=C(NC1CCCCC1)C1CC(=O)N(CCc2ccccc2)C1 (stereo not given) | inactive |
| O=c1[nH]c(/C=C\c2cccc(C(F)(F)F)c2)nc(O)c1[N+](=O)[O-] | inactive |
| O=C(Nc1ccc2nc(SCCOc3ccccc3)sc2c1)c1ccco1 | 23.1 µM (active) |
| CCOC(=O)N1CCc2c(sc3c2C(=O)NC(c2ccccc2F)N3)C1 (stereo not given) | 16.4 µM (active) |
| CCOC(=O)c1cccc(NS(=O)(=O)c2cc(-c3cnc(C)o3)ccc2OC)c1 | 6.51 µM (active) |
| Cc1ccc(NC(=O)CN(C)C(=O)c2ccc(Cl)c(S(=O)(=O)NCc3ccco3)c2)cc1 | inactive |
| Nc1[nH][nH]c(=O)c1N=Nc1ccc2c(c1)OCO2 | inactive |
| COc1ccccc1C(=O)N/C(=C/c1ccc2c(c1)OCO2)C(=O)Nc1cccc(C(=O)O)c1 | inactive |
| CN(C(=O)CSc1nnc(-c2ccc(C(C)(C)C)cc2)n1C)C1CCS(=O)(=O)C1 (stereo not given) | inactive |
| N#Cc1ccc(CSc2nnc3ccccn23)cc1 | inactive |
| Cc1noc(C)c1COC(=O)COc1ccc(-c2ccccc2)cc1 | inactive |
| Fc1ccc(/C=N/n2c(COc3ccccc3)n[nH]c2=S)cc1 | inactive |
| O=C(Nc1ccccc1Cl)O/N=C(/c1ccccc1)c1ccccn1 | inactive |
| COc1ccc(CN(C)CCn2cc(C(=O)N3CCSCC3)nn2)cc1C | inactive |
| COc1ccc(CCNC(=O)CN(C)S(=O)(=O)c2ccc3nc(C)sc3c2)cc1OC | inactive |
| CCn1c(=O)cc(OCC(=O)NCCCN2CCN(c3cccc(Cl)c3)CC2)c2ccccc21 | 20.6 µM (active) |

| Compound | Potency |
| --- | --- |
| Clc1ccc(C2CC(c3cccs3)n3ncnc3N2)cc1Cl (stereo not given) | inactive |
| O=P(O)(O)OC[C@H](O)CO | inactive |
| CC1C(=O)NC(=O)C1c1ccccc1 (stereo not given) | inactive |
| CCC(C)(NC(=O)c1ccccn1)C(=O)NC1CCCCC1 (stereo not given) | inactive |
| CC1(C)CC(=O)C2=C(C1)Nc1cc(C(=O)c3ccccc3)ccc1NC2c1ccccn1 (stereo not given) | inactive |
| CN1C=CC=C/C1=C1\SC(=S)N(Cc2ccccc2)C1=O | inactive |
| COc1cccc(OC)c1C(=O)OCC(=O)/C(C#N)=C(\C)N | inactive |
| CN(C)S(=O)(=O)c1cccc(NC(=O)COC(=O)c2cc(=O)[nH]c(=O)[nH]2)c1 | inactive |
| CCC(Oc1ccccc1)C(=O)NCc1cccnc1 (stereo not given) | inactive |
| CCN(CC(=O)Nc1c(F)cccc1F)C(=O)c1ccc(S(=O)(=O)N2CCCCC2)cc1 | inactive |
| O=C1C(=O)N(CC2COc3ccccc3O2)c2ccccc21 (stereo not given) | 1.46 µM (active) |
| COc1ccc(Br)cc1/C=N/n1c(C)nnc1C | inactive |
| CCSc1nnc(NC(=O)c2cc(=O)c3cc(C)c(C)cc3o2)s1 | inactive |
| Cc1ccc(-n2c(SCC(=O)N3CCC(C(=O)O)CC3)nc3ccccc3c2=O)cc1C | inactive |
| CCOc1ccc(CCNC(=O)COC(=O)C2CCN(S(=O)(=O)c3ccccc3)CC2)cc1OCC | inactive |
| CCOc1ccc(Br)cc1S(=O)(=O)Nc1ccc(S(=O)(=O)Nc2cc(C)on2)cc1 | inactive |
| CCCCCCN1CCN(C2CN(Cc3cn(CCCCCC)nn3)S(=O)(=O)C2)CC1 (stereo not given) | 20.6 µM (active) |
| O=C1[C@@H]2C(Cc3ccc(O)cc3)NC3(C(=O)Nc4ccc(F)cc43)[C@@H]2C(=O)N1c1ccc(F)cc1 (stereo not given in full) | inactive |
| CN(C)S(=O)(=O)c1ccc(Cl)c(NC(=O)COC(=O)CC(NC(N)=O)c2ccc(Cl)cc2)c1 (stereo not given) | inactive |
| COc1cc(C(=O)NCC2(c3ccccc3)CCCC2)ccc1OC(C)C | 10.3 µM (active) |
| CC(C)Nc1nnc(SC(C)C(=O)N(C)C2CCCCC2)s1 (stereo not given) | inactive |
| CC(C)c1ccc(S(=O)(=O)N2CCC3(CC2)OCCO3)cc1 | inactive |
| Cc1ccc(N2C(=O)CN=C2Nc2nc(C)cc(C)n2)cc1 | inactive |
| O=c1[nH]c(=O)c2nc3ccccc3nc2[nH]1 | inactive |
| CC(NC(=O)Nc1ccc2c(c1)OCO2)c1ccncc1 (stereo not given) | inactive |
| O=C(Nc1ccc(S(=O)(=O)NCC2CCCO2)cc1)c1ccc(F)cc1 (stereo not given) | 16.4 µM (active) |
| NC(=O)C1CCN(C2OC(=O)c3ccccc32)CC1 (stereo not given) | inactive |

| Compound | Potency |
| --- | --- |
| CC(C)CC(N=C1NC(C)(C)Cc2ccccc21)C(=O)O (stereo not given) | inactive |
| Cc1cccc(NC(=S)N2CCC(O)CC2)c1C | inactive |
| COc1cccc(C2/C(=C(/O)c3ccc(F)cc3)C(=O)C(=O)N2CCN(C)C)c1 (stereo not given) | inactive |
| C/C(=N\NS(=O)(=O)c1ccc(Cl)cc1)c1ccc(NC(=O)c2ccco2)cc1 | inactive |
| O=C(OCc1cn([C@@H]2C[C@H](c3ccc(Cl)cc3)N(Cc3cccs3)C[C@H]2O)nn1)c1ccccc1 | inactive |
| O=C(O)C1=NN(c2c(F)c(F)cc(F)c2F)C(=O)CC1 | inactive |
| CN(C)S(=O)(=O)c1cccc(NC(=O)COC(=O)/C=C/c2cccs2)c1 | inactive |
| COC(=O)c1ccc(NC(=S)NN2CCOCC2)cc1 | inactive |
| CSc1cc(C)n(-c2ccccc2C)c(=S)c1C(C)=O | inactive |
| CC(C)NC(=O)NC(=O)COC(=O)c1ccc(NC(=O)CC#N)cc1 | inactive |
| COc1ccc(Cl)cc1NS(=O)(=O)c1cccc(C(=O)NCC2CCCO2)c1 (stereo not given) | inactive |
| c1ccc(-c2cc(-c3nnc4sc(-c5ccccn5)nn34)[nH]n2)cc1 | 13 µM (active) |
| O=C(CSc1ncnc2sccc12)NC1CCS(=O)(=O)C1 (stereo not given) | inactive |
| Cc1cc(C(=O)N/N=C\C(Br)=C\c2ccccc2)c(C)o1 | 16.4 µM (active) |
| COc1ccc(C(=O)NNC(=S)NC(=O)c2ccccc2[N+](=O)[O-])cc1 | 23.1 µM (active) |
| CCCNC(=O)CCC(=O)N1Cc2ccccc2Oc2ncccc21 | inactive |
| Cc1cc([N+](=O)[O-])ccc1NS(=O)(=O)c1ccccc1 | 23.1 µM (active) |
| N#CCc1c(C#N)c(N)nc(N2CCCC2)c1C#N | inactive |
| COc1cc(CN2CCC(n3nccc3NC(=O)CCCc3ccccc3)CC2)ccc1O | inactive |
| CC1=C(C(=O)N(C)C)CC(CC(=O)NCCc2ccccn2)C(=O)N1CCC1=CCCCC1 (stereo not given) | inactive |
| COc1ccccc1N(CC(=O)Nc1c(C)n(C)n(-c2ccccc2)c1=O)S(=O)(=O)c1ccccc1 | inactive |
| Cn1c(=O)cc(OCC(=O)N2CCN(c3ccccc3)CC2)c2ccccc21 | inactive |
| CC(C)N(C(=O)[C@H]1C[C@H](CC(=O)NC(C)(C)C)C(=O)N2CCc3c([nH]c4ccc(Cl)cc34)[C@]12C)C(C)C | 6.51 µM (active) |
| CCC1C(=O)c2ccccc2N(C)C1=O (stereo not given) | inactive |
